{"source": "paper PMC8384837", "about": "“Expanding the binding specificity for RNA recognition by a PUF domain”", "experiment_in_all_cases": "yeast three-hybrid, YBZ-1, SC-Leu-His + 0.5 mM 3-AT, 4 days", "conditions_in_all_cases": "tags: N-Gal4 AD-HA kept; label: inside an RPR1-promoter hybrid RNA with tandem MS2 sites; ssRNA", "key": {"PUM1 PUF domain R4-SHF": {"target": "PUM1 PUF domain R4-SHF (Homo sapiens, UniProt Q14671 828-1176, N971S;Q975F)", "outline": "(§1)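 Matching RNA elements and Pumilio-1 PUF domain libraries, randomized at the three base-contacting residues of every repeat, were co-expressed from a centromeric plasmid in strain YBZ-1 (LexA–MS2 coat fusion, HIS3 reporter). The repeat regions were PCR-amplified and Illumina-sequenced from cells grown four days on SC-Leu (input) or SC-Leu-His + 0.5 mM 3-AT (selection). The interaction score is the log change in variant frequency from input to selection. It is computed in log2, with a pseudocount of 1 for absent variants.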"}, "PUM1 PUF domain R1-RYT": {"target": "PUM1 PUF domain R1-RYT (Homo sapiens, UniProt Q14671 828-1176, S863R;R864Y;Q867T)", "outline": "as §1"}, "PUM1 PUF domain R4-FNQ": {"target": "PUM1 PUF domain R4-FNQ (Homo sapiens, UniProt Q14671 828-1176, N971F;H972N)", "outline": "as §1"}, "PUM1 PUF domain R6-FRQ": {"target": "T1, PUM1 PUF domain R6-FRQ (Homo sapiens, UniProt Q14671 828-1176, N1043F;Y1044R)", "T1 sequence": "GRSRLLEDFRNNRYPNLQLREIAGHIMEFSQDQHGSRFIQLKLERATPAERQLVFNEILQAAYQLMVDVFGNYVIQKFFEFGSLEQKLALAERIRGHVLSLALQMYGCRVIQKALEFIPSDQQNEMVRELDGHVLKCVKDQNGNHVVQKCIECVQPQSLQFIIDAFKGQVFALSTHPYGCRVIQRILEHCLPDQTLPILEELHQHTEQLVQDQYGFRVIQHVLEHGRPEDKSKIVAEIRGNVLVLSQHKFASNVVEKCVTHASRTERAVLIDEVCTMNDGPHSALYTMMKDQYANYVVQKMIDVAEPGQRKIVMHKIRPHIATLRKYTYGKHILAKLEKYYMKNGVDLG", "outline": "as §1"}, "PUM1 PUF domain R5-PRL": {"target": "PUM1 PUF domain R5-PRL (Homo sapiens, UniProt Q14671 828-1176, C1007P;Q1011L)", "outline": "as §1"}, "PUM1 PUF domain R6-RFI": {"target": "T2, PUM1 PUF domain R6-RFI (Homo sapiens, UniProt Q14671 828-1176, N1043R;Y1044F;Q1047I)", "T2 sequence": "T1 sequence with F216R, R217F, Q220I", "outline": "as §1"}, "PUM1 PUF domain R5-RNC": {"target": "PUM1 PUF domain R5-RNC (Homo sapiens, UniProt Q14671 828-1176, C1007R;R1008N;Q1011C)", "outline": "as §1"}, "PUM1 PUF domain R6-GYM": {"target": "T3, PUM1 PUF domain R6-GYM (Homo sapiens, UniProt Q14671 828-1176, N1043G;Q1047M)", "T3 sequence": "T1 sequence with F216G, R217Y, Q220M", "outline": "as §1"}, "PUM1 PUF domain R5-RKT": {"target": "PUM1 PUF domain R5-RKT (Homo sapiens, UniProt Q14671 828-1176, C1007R;R1008K;Q1011T)", "outline": "as §1"}}, "note": "Numbering of substitutions follows the chain as printed.", "data": [{"sequence": "GGCUAGAACUAGUGGAUCCCCCGGCGCCCGGCGGCUCGAGCCCGGGUAAGUGUACAUAGUCUGCAUGCCGCCGGGCGCCAUGCCUGCAGGUCGACUCUAGAAAACAUG", "values": [{"measurement": "binding signal", "setting": "PUM1 PUF domain R4-SHF", "result": "5.41 log2 enrichment (interaction score)"}]}, {"sequence": "GGCUAGAACUAGUGGAUCCCCCGGCGCCCGGCGGCUCGAGCCCGGGUAAGUGUAAAUGGUCUGCAUGCCGCCGGGCGCCAUGCCUGCAGGUCGACUCUAGAAAACAUG", "values": [{"measurement": "binding signal", "setting": "PUM1 PUF domain R1-RYT", "result": "0.45 log2 enrichment (interaction score)"}]}, {"sequence": "GGCUAGAACUAGUGGAUCCCCCGGCGCCCGGCGGCUCGAGCCCGGGUAAGUGUAUAUAGUCUGCAUGCCGCCGGGCGCCAUGCCUGCAGGUCGACUCUAGAAAACAUG", "values": [{"measurement": "binding signal", "setting": "PUM1 PUF domain R4-FNQ", "result": "4.16 log2 enrichment (interaction score)"}]}, {"sequence": "GGCUAGAACUAGUGGAUCCCCCGGCGCCCGGCGGCUCGAGCCCGGGUAAGUGUAAAUAGUCUGCAUGCCGCCGGGCGCCAUGCCUGCAGGUCGACUCUAGAAAACAUG", "values": [{"measurement": "binding signal", "setting": "PUM1 PUF domain R6-FRQ", "result": "2.83 log2 enrichment (interaction score)"}, {"measurement": "binding signal", "setting": "PUM1 PUF domain R5-PRL", "result": "3.53 log2 enrichment (interaction score)"}, {"measurement": "binding signal", "setting": "PUM1 PUF domain R6-RFI", "result": "2.68 log2 enrichment (interaction score)"}, {"measurement": "binding signal", "setting": "PUM1 PUF domain R5-RNC", "result": "1.15 log2 enrichment (interaction score)"}, {"measurement": "binding signal", "setting": "PUM1 PUF domain R6-GYM", "result": "3.33 log2 enrichment (interaction score)"}]}, {"sequence": "GGCUAGAACUAGUGGAUCCCCCGGCGCCCGGCGGCUCGAGCCCGGGUAAGUGUCAAUAGUCUGCAUGCCGCCGGGCGCCAUGCCUGCAGGUCGACUCUAGAAAACAUG", "values": [{"measurement": "binding signal", "setting": "PUM1 PUF domain R5-PRL", "result": "0.34 log2 enrichment (interaction score)"}, {"measurement": "binding signal", "setting": "PUM1 PUF domain R5-RKT", "result": "2.84 log2 enrichment (interaction score)"}, {"measurement": "binding signal", "setting": "PUM1 PUF domain R5-RNC", "result": "3.93 log2 enrichment (interaction score)"}]}]}
